Results taken from PubChem BioAssay (NCI).
About 83,000 compounds went through this panel and 20% of them were active in at least one assay; those are over-represented in the sample as a whole.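 Single-dose data. Exposure time 48 hours. Values below 10 considered active.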 Calls of active or inactive are those of the source.

Experiments:
Test in all cases: NCI-60 one-dose screen, 48 h (100 = growth as untreated, 0 = no growth, -100 = all killed)
Conditions in all cases: 10 µM unless noted
[1] = system: NCI-H23 lung
[2] = system: NCI-H226 lung
[3] = system: NCI-H322M lung
[4] = system: HOP-62 NSCLC
[5] = system: NCI-H460 lung
[6] = system: HOP-92 NSCLC
[7] = system: NCI-H522 lung
[8] = system: A549/ATCC NSCLC
[9] = system: COLO 205 colon
[10] = system: DU-145 prostate
[11] = system: K-562 leukemia
[12] = system: MALME-3M melanoma
[13] = system: MDA-MB-231 breast
[14] = system: RXF 393 renal
[15] = system: SF-268 CNS
[16] = system: SF-295 CNS
[17] = system: SF-539 CNS
[18] = system: UACC-257 melanoma
[19] = system: M14 melanoma
[20] = system: 786-0 renal

Measured: growth

Fc1ccc2c(-c3cncn3CCc3ccccc3)c[nH]c2c1
inactive: [1] 86.2% | [2] 75.9% | [3] 91.8% | [4] 87.4% | [5] 92.7% | [6] 65% | [7] 82% | [8] 87% | [9] 101% | [10] 104% | [11] 74.6% | [12] 91.4% | [13] 87.8% | [14] 79.6% | [15] 83.9% | [16] 83.5% | [17] 94.6% | [18] 94.6% | [19] 90.8%

Brc1ccc2[nH]cc(-c3cncn3CCc3ccccc3)c2c1
inactive: [1] 37.9% | [2] 53.5% | [3] 74.3% | [4] 63.4% | [5] 66.5% | [6] 23.4% | [7] 51.1% | [8] 56.7% | [9] 66.3% | [10] 68.1% | [11] 27.3% | [12] 65% | [13] 65.4% | [14] 38.1% | [15] 50.3% | [16] 37.7% | [17] 65.2% | [18] 48.3% | [19] 53.3%

CCCCC/C=C/C(C)=C/C1CC(C)C/C=C/CCC(O)C(OC(N)=O)CCC(C)CC(O)C(C)C(=O)O1 (stereo unspecified)
inactive: [1] 97.6% | [2] 104% | [3] 101% | [4] 82.7% | [5] 67% | [6] 24.5% | [7] 79.2% | [8] 85% | [20] 77.9% | [9] 121% | [10] 79.5% | [12] 101% | [14] 110% | [15] 104% | [16] 59.2% | [17] 106% | [18] 88.1% | [19] 72.9%

CCOC(=O)c1cc(C(=O)c2ccc(OC)c(OC)c2)n2ccc(/C=C/c3cc[n+](CC(=O)c4ccc(OC)c(OC)c4)cc3)cc12
inactive: [1] 93.5% | [2] 99.2% | [3] 99% | [4] 101% | [5] 98.6% | [6] 110% | [7] 85.5% | [8] 95.9% | [9] 114% | [10] 96.3% | [11] 78.2% | [12] 97.3% | [13] 89.4% | [14] 111% | [15] 99.5% | [16] 102% | [17] 87.3% | [18] 98.7% | [19] 96.9%

O=C(C[n+]1cccc2ccccc21)c1ccc(O)c(O)c1
inactive: [1] 78.5% | [2] 62.1% | [3] 93.5% | [4] 102% | [5] 92.6% | [6] 73.2% | [7] 20.9% | [8] 84.4% | [9] 56.4% | [10] 84.8% | [11] 28.5% | [12] 53.9% | [13] 59.1% | [14] 49.6% | [15] 84.7% | [16] 105% | [17] 91.2% | [18] 78.1%
active: [19] -83.4%

COc1ccc(C(=O)C2C(C#N)C(C#N)C3C=Cc4ccccc4N32)cc1 (stereo unspecified)
inactive: [1] 37.9% | [2] 77.6% | [3] 53.5% | [4] 30.1% | [5] 19.1% | [6] 84.1% | [8] 29.9% | [10] 24.2% | [11] 11.5% | [12] 38.6% | [13] 29% | [15] 55.7% | [16] 22.5% | [18] 82.9%
active: [7] 0.174% | [9] -5.52% | [14] -21.8% | [17] -20.9% | [19] -6.64%

N#CC1C(C#N)C2c3ccccc3C=CN2C1C(=O)c1ccc(Br)cc1 (stereo unspecified)
inactive: [1] 91.4% | [2] 91.6% | [3] 96.8% | [4] 97.7% | [5] 87.7% | [6] 95.8% | [7] 88.7% | [8] 83.6% | [9] 107% | [10] 97.8% | [11] 99.8% | [12] 100% | [13] 92.2% | [14] 105% | [15] 95.1% | [16] 96.8% | [17] 89.3% | [18] 103% | [19] 104%

COc1cc(OC)cc(C(=O)C[n+]2cccc3cc[nH]c32)c1
active: [18] -43.7%
inactive: [1] 94.7% | [2] 94.2% | [3] 93.1% | [4] 99.1% | [5] 101% | [6] 88.9% | [7] 93% | [8] 97.6% | [9] 107% | [10] 115% | [11] 98% | [12] 99.1% | [13] 98.4% | [14] 83.8% | [15] 97% | [16] 101% | [17] 101% | [19] 96.3%
